The list is not random: actives were taken first. Their share in the collection is about 7.3%.
AmpC inh detg: inhibitors of E. coli AmpC beta-lactamase with detergent; AmpC hydrolysis of nitrocefin, absorbance 480 nm, 0.01% Triton; Potency, µM (highest dose often 114 µM), actives largely listed as inhibitors; hit rate 0.041% among 370,000; P00811; further: nearly all actives have a fitted effect of over 25% in size
Target sequence (P00811 whole entry, looked up): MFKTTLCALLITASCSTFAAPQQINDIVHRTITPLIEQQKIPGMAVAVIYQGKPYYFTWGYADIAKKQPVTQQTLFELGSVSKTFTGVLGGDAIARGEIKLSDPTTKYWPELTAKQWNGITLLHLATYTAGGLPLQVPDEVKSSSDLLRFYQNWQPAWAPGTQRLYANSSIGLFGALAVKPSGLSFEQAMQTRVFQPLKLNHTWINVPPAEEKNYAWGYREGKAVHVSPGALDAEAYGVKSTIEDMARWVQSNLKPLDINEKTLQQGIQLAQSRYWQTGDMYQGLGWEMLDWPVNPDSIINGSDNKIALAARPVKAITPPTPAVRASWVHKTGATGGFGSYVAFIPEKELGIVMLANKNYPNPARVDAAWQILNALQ
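AmpC (5.3 nM in the dispensed reagent) in 20 mM phosphate pH 7.0 with 0.01% (detergent screen) or 0.0001% Triton X-100 was preincubated with compounds for 15 min at room temperature. Nitrocefin was then added from an 800 uM solution, and hydrolysis was followed at 480 nm.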
HCMV inh: human cytomegalovirus inhibition; HFF cells, HCMV-luciferase reporter, 72 h; hits give low values; activity change, negative = inhibition, % at 57.5 µM; hit rate 4.5% among 410,000; AID 1259415; in the data active means activity change below about -60%; inconclusive means no clear call, values can overlap the other calls; inactive means above about -39%
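Two compound doses tested in HFFs infected with HCMV-luciferase, MOI 1 PFU/cell, 72 h at 37C. Lysate luminescence read with OneGlo; data normalized against buffer-only and 10uM Salinomycin inhibitor controls.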
AmpC no deterg: inhibitors of E. coli AmpC beta-lactamase without detergent; Potency, µM (titrated, usually from 57.1 µM), hits mostly inhibitors; AmpC nitrocefin hydrolysis, absorbance 480 nm, 0.0001% Triton; AID 485341; P00811; hit rate 0.52% among 330,000; further: nearly all actives have a fitted effect of over 20% in size
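AmpC (5.3 nM in the dispensed reagent) in 20 mM phosphate pH 7.0 with 0.01% (detergent screen) or 0.0001% Triton X-100 was preincubated with compounds for 15 min at room temperature. Nitrocefin was then added from an 800 uM solution, and hydrolysis was followed at 480 nm.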
FMDV inh: antivirals against foot and mouth disease virus; Potency, µM (top dose mostly 57.9 µM), usual class: inhibitors; AID 1159524; FMDV antiviral cell-based qHTS; hit rate 1.2% among 410,000; calls by dose curve; tested in HEK293T cells; further: read-out not given here; nearly all actives have a fitted effect of over 45% in size
HCV inh: blocks hepatitis C virus; AID 651820; Potency, µM (series often up to 41.8 µM), usual class: inhibitors; Huh7.5.1 HCVcc-Cre infection, luciferase reporter, 44 h; hit rate 3.4% among 340,000
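Whole-lifecycle infectious HCVcc-Cre system; cells 1,000/well, compound then virus (~0.5 moi) added 4 h after plating, 44 h culture. Luciferase read 15 sec following 15 min substrate incubation, room temp.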
Each line names hits and unclear results; the compound was inactive in the other large screens. Unless noted, the call rests on the fitted dose curve; in most records, active means well fitted curve in the direction sought with a large enough effect; inconclusive means small, poorly fitted or top-dose-only effect, or another doubt; inactive means no such curve, though single readings can be large; an effect the other way counts as inactive or inconclusive.

O=C(Nc1ccc(S(=O)(=O)N2CCCC2)cc1)C1COc2ccccc2O1 (stereo unspecified)	HCV inh inconclusive
OCC1OC(n2ccc3c2ncn2ncnc32)C(O)C1O (stereo unspecified)	HCMV inh -94.9, FMDV inh inconclusive (no result: AmpC inh detg, AmpC no deterg, HCV inh)
COc1ccc(C(=O)N2CCCCC2c2cc(C(=O)Nc3cccc(C#N)c3)no2)cc1 (stereo unspecified)	none (no result: AmpC inh detg, AmpC no deterg, HCV inh)
COc1ccc(C(CNC(=O)C(C)c2ccc3cc(OC)ccc3c2)N(C)C)cc1 (stereo unspecified)	none
COc1ccc(C(=O)NC(Nc2ccccc2)C(Cl)(Cl)Cl)cc1 (stereo unspecified)	HCMV inh inconclusive, HCV inh 7.94µM
COc1ccc(Nc2nccc3[nH]c(-c4cccc(F)c4)cc23)cc1	none (no result: AmpC inh detg, AmpC no deterg, FMDV inh, HCV inh)
COc1cccc(-c2nc(CS(=O)(=O)CC(=O)NC3CCCC3)c(C)o2)c1	FMDV inh inconclusive, HCV inh inconclusive
COc1cc2c(cc1OC)CN(Cc1cc(=O)n3c(-c4ccccc4)csc3n1)CC2	HCMV inh -73
Cc1ccc(C(=O)N/C(=C\c2ccco2)C(=O)NCCN2CCOCC2)cc1C	none
O=c1c2c3c(sc2n(CCN2CCOCC2)c(=O)n1Cc1ccco1)CCCCC3	HCMV inh -96, HCV inh 10µM
C=C(C)COc1ccc(-c2[nH]ncc2Oc2ccc(OC)cc2)c(O)c1	HCV inh inconclusive
COc1ccc(C)cc1S(=O)(=O)Nc1ccc(F)cc1	none
O=C(OCc1nnc(-c2ccccc2)o1)c1ccc(-n2cnnn2)cc1	none
CC1(C(=O)NS(=O)(=O)c2cccc(OC(F)F)c2)CCN1C(=O)Cc1ccsc1 (stereo unspecified)	none (no result: AmpC inh detg, AmpC no deterg, HCV inh)
CCn1c(-c2cccc(OC)c2)nc2cc(NC(C)=O)cc(C(=O)N3CCCC(C(C)=O)C3)c21 (stereo unspecified)	none (no result: AmpC inh detg, HCMV inh, AmpC no deterg, HCV inh)
Cc1ccc(NC(=O)CCCN2C(=O)c3cccc4cccc(c34)C2=O)cc1	HCMV inh -73, FMDV inh inconclusive, HCV inh inconclusive
CCC(C)NC(=O)c1cn(CC)c2cc(N3CCN(C(=O)c4ccco4)CC3)c(F)cc2c1=O (stereo unspecified)	HCV inh 14µM
CCOc1ccc(CN2CCN(Cc3cnc(-c4ccccc4)s3)CC2CCO)cc1 (stereo unspecified)	HCMV inh inconclusive, HCV inh inconclusive
COc1ccccc1OCC(=O)Nc1cc(Cl)ccc1N1CCCCC1	HCMV inh inconclusive, FMDV inh inconclusive, HCV inh 10µM
N#Cc1c(N)nc2c(c1-c1cccnc1)CCCCC2	AmpC inh detg inconclusive, HCMV inh -62
C/C(=N\N1C(=O)c2ccccc2NC1c1ccco1)c1ccccc1O (stereo unspecified)	HCMV inh -78, HCV inh 3.5µM
O=S(=O)(c1ccccc1)N1CCN=C1SCc1ccc(Cl)cc1	none
CC(C)N(c1ccccc1)c1ccc(NC(=O)CCl)cc1	HCMV inh -61, FMDV inh 40µM, HCV inh inconclusive
CCOC(=O)[C@]12Cc3c(cc(OC)c(OC)c3OC)[C@H]1N(Cc1ccccc1)C(=O)c1cc(F)c(F)cc12	HCMV inh -61.4 (no result: AmpC inh detg, AmpC no deterg, HCV inh)
O=C(OCc1ccccc1C(F)(F)F)c1cc([N+](=O)[O-])ccc1N1CCOCC1	HCV inh inconclusive
CCOC(=O)c1c(C)n2c3c(cc(C)cc13)CCC2	HCMV inh inconclusive, HCV inh 10µM
Cc1cc(=O)oc2c3c(cc(OCC(=O)NCC(=O)O)c12)OC(C)(C)CC3	none
O=C(CN(CCO)c1ccccc1)Nc1cccc(S(=O)(=O)N2CCCC2)c1	none
COCC(=O)N1[C@@H]2Cn3c(ccc(Br)c3=O)[C@H]1[C@@H](C(=O)OC)[C@@H]2CO	none (no result: AmpC inh detg, AmpC no deterg, FMDV inh, HCV inh)
CC(=O)c1ccc(NC(=S)NC(NC(=O)c2ccco2)C(Cl)(Cl)Cl)cc1 (stereo unspecified)	AmpC no deterg 12.6µM
CN(C)CCCN1C(=O)c2cccc3cccc(c23)C1=O	HCMV inh -64, HCV inh inconclusive
Nc1c(N(CCC2=CCCCC2)C(=O)COc2ccc(F)cc2)c(=O)[nH]c(=O)n1Cc1ccccc1	HCV inh 13µM (no result: HCMV inh)
O=C(NCc1ccc(F)cc1)c1cc2cccc3c2n1CCS3	HCMV inh -69.7 (no result: AmpC no deterg, HCV inh)
COc1ccccc1OCC(=O)Nc1cc(S(=O)(=O)N2CCCCC2)ccc1N1CCCCC1	FMDV inh inconclusive, HCV inh 25µM
CCc1nc(SCCO)c2oc3ccccc3c2n1	HCV inh 10µM
CC(NC(=O)Cc1ccc(-c2ccccc2)cc1)c1ccccc1 (stereo unspecified)	AmpC inh detg inconclusive, HCV inh 14µM
CC(C)C[C@H]1CNC(=S)N1C[C@H]1CCCN1C[C@H](Cc1ccc(O)cc1)N1C[C@H](Cc2ccc(O)cc2)N(CC2CCCCCC2)C1=S	HCMV inh -83 (no result: AmpC inh detg, AmpC no deterg, HCV inh)
Cc1cc(C)cc(OCc2cc(=O)n3c(-c4ccccc4)csc3n2)c1	none (no result: AmpC no deterg, HCV inh)
CC(=O)OC1CCC2(C)C3CCC4(C)C(C(C)=O)CCC4C3CC3OC32C1 (stereo unspecified)	HCMV inh -61.1 (no result: AmpC inh detg, AmpC no deterg)
CCCCCCc1cc2cc(S(=O)(=O)c3ccc(F)c(Cl)c3)c(=O)oc2cc1O	AmpC inh detg inconclusive, HCMV inh -102.2, HCV inh inconclusive
Cc1nn(-c2ccccc2)c(C)c1C(=O)OCC(=O)Nc1cccc(S(N)(=O)=O)c1	HCV inh inconclusive
COc1ccc(-c2noc(-c3ccc(N4CCN(C)CC4)c([N+](=O)[O-])c3)n2)cc1	none (no result: AmpC no deterg, HCV inh)
CCN(CC)c1ccc(/C=C/[N+](=O)[O-])cc1	HCMV inh -114, FMDV inh inconclusive
CC(C)Oc1ccc(C(=O)/C(=C\c2cccs2)c2nc3ccccc3o2)cc1	HCMV inh -73, HCV inh inconclusive
Cc1ccc(S(=O)(=O)NCC(c2ccco2)N2CCc3ccccc3C2)cc1 (stereo unspecified)	none
Cc1onc(C(=O)NCc2cccs2)c1[N+](=O)[O-]	none
Cc1ccc(C2C=C(c3ccc(Cl)cc3)Nc3nc(NC(=O)c4ccco4)nn32)cc1 (stereo unspecified)	HCMV inh -62, FMDV inh inconclusive (no result: AmpC no deterg, HCV inh)
O=C1CCC[C@H]2[C@@H](Cc3ccccc3)[C@@H](NCc3cccs3)CC[C@]23CCCN13	none (no result: AmpC inh detg, AmpC no deterg, FMDV inh, HCV inh)
O=S(=O)(c1ccc(OC(F)(F)F)cc1)N1CCCC(c2ccccc2)C1 (stereo unspecified)	none
CCCOc1cccc(C(=O)Nc2cccc(NC(=O)c3ccco3)c2)c1	AmpC inh detg inconclusive, HCV inh 25µM
C/C(=N\NC(=O)COc1ccccc1-c1ccccc1)c1ccccn1	HCMV inh -97.5, FMDV inh inconclusive, HCV inh 5.01µM
COc1ccccc1C(=O)NCC1CCN(c2ccc(S(=O)(=O)N3CCOCC3)cc2)CC1	HCMV inh -76.1, HCV inh inconclusive (no result: FMDV inh)
CC(NCc1ccc(Cl)c(Cl)c1)C(O)c1ccccc1 (stereo unspecified)	HCMV inh -71 (no result: FMDV inh)
CN(C)S(=O)(=O)c1ccc(Cl)c(NC(=O)CN2CCNC(=O)C2)c1	none
CCOC(=O)c1sc2ncnc(N3CCN(C(=O)OCC)CC3)c2c1C	HCMV inh inconclusive, FMDV inh 15.8µM
